Source: PubChem BioAssay (Columbia University Molecular Screening Center)
F-actin modifier = modifiers of cytoskeleton assembly; HUVEC TNFa F-actin phalloidin imaging, high content; inhibition, % at 2 µM; hit rate 0.18% among 91,000; AID 836;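 active = inhibition above the batch mean plus 3 SD and confirmed as a hit by visual image inspection, cut at about 30% in these data, passing the limit was not always enough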
TNFa cytotox = HUVEC cytotoxicity counter-screen, TNF alpha stimulated; HUVEC TNFalpha-stimulated, Hoechst cell count, imaging; hit rate 0.17% among 93,000; cell count reduction, % at 2 µM;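 active = cell count reduction exceeding the screen mean by over 5 SD, scaled to untreated wells per plate, cut at about 78% in these data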;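 note: cells counted after 24 h of TNF alpha exposure following the 1 h pretreatment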
VCAM1 TNFa inh = reduces TNF alpha induced VCAM1 expression in HUVEC | HUVEC TNFa-induced VCAM-1 immunofluorescence, high-content imaging | inhibition, % at 2 µM | hit rate 0.48% among 95,000;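 active = inhibition above the batch mean plus 3 SD, with images confirmed as a hit by eye, cut at about 37% in these data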;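 note: 0% = TNF-stimulated DMSO wells and 100% = unstimulated control wells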
E-sel TNF inh = TNF alpha driven E-selectin expression inhibition | HUVEC TNFa-induced E-selectin immunofluorescence, high content | inhibition, % at 2 µM | hit rate 0.71% among 120,000 | AID 1246;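 active = inhibition above the batch mean plus 3 SD, and confirmed as a hit on visual image review, cut at about 43% in these data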;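 note: 0% = TNF-stimulated DMSO wells and 100% = unstimulated control wells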
Numbers without * were called inactive; u = inconclusive; x = no result shown. An excerpt weighted towards active compounds, which were near 1.1% of everything screened.

SMILES	F-actin modifier	TNFa cytotox	VCAM1 TNFa inh	E-sel TNF inh
O=C(c1ccc(Cl)cc1)N1CCCCC(Cl)C1=O (stereo unspecified)	x	x	x	-10
Cc1ccc(-c2cc(C(=O)NCc3ccccn3)no2)cc1	77*	-33	12	16
Cc1ccc(C(=O)CSc2ccc(-c3cccnc3)nn2)cc1	x	x	x	-28
O=C(CN(CC1CCCO1)C(=O)c1nsc(Cl)c1Cl)NC1CCCC1 (stereo unspecified)	x	x	x	-12
Cc1c(CCO)c(=O)n(-c2ccccc2)n1S(=O)(=O)c1ccc(Cl)cc1	31*	-43	13	8
COc1ccc(NC(=O)/C(Cl)=C(/Cl)S(=O)Cc2ccccc2)cn1 (stereo unspecified)	8	99*	88*	x
O=C1c2ccccc2C(Nc2ccc(S(=O)(=O)N3CCCCCC3)cc2)N1Cc1ccco1 (stereo unspecified)	-2	-8	4	66*
CCOc1ccc(-n2nc(C(=O)N3CCN(CC)CC3)c3ccccc3c2=O)cc1	-11	8	-6	66*
COc1ccc(S(=O)(=O)Cc2ccc(C(=O)N3CCOCC3)o2)cc1	x	x	x	95*
CCN1CCC2(CC1)C(C#N)=C(N)Oc1c2sc2nc(C)cc(C)c12	-61	69	84*	15
CN(c1ccccc1)S(=O)(=O)c1cccc(C(=O)N2CCN(c3ccccn3)CC2)c1	-29	82*	42	x
CCC(C)[C@@H](NC(=O)OC(C)(C)C)c1nnc(S(=O)(=O)Cc2cccc(C)c2)o1 (stereo partly specified)	28	-9	42*	x
CCCOc1ccc(C(=O)C(CN2CCCC2)c2ccccc2)cc1 (stereo unspecified)	x	x	x	5
CCOc1ccccc1C1CC(c2ccc(Br)cc2)Nc2nc(N)nn21 (stereo unspecified)	-3	3	4	x
Cc1cc(C(=O)NC2CCCc3ccccc32)c(C)o1 (stereo unspecified)	-32	11	5	5
Cc1ccc(C)c(N(CC(=O)NCCSCc2ccco2)S(C)(=O)=O)c1	18	-20	-7	63*
Cc1cccc(OCC(=O)NC(=S)Nc2ccc(S(=O)(=O)NC3CCCCC3)cc2)c1	-6	-16	5	-10
CCC(=O)OC1c2ccccc2C(=O)N1Cc1ccccc1 (stereo unspecified)	-16	-2	4	x
O=C(NCc1cccnc1)C(=O)N/N=C/c1ccc([N+](=O)[O-])cc1	x	x	x	-12
Cc1ccc(NC(=O)CSc2ncc3ccccn23)cc1	x	x	x	-30
CCOc1ccccc1NC(=O)/C(C#N)=C/c1c(C)nn(-c2ccc(F)cc2)c1Cl	x	x	x	-18
O=C(NCC1OCCCN1S(=O)(=O)c1cc(F)ccc1F)C(=O)NC1CCCCCC1 (stereo unspecified)	x	x	x	-50
COC(=O)CCc1nc2ccccc2[nH]c1=O	-3	-30	17	-10
CCOC(=O)N1CCC(N(CCOC)C(=O)Nc2ccc(Cl)cc2)CC1	x	x	x	80*
COc1ccc(N2CCN(CCCn3c(=S)[nH]c4ncccc4c3=O)CC2)cc1	-6	-3	4	-2
SMILES	F-actin modifier	TNFa cytotox	VCAM1 TNFa inh	E-sel TNF inh
C=CCn1c(COc2ccccc2)nnc1SCC(=O)O	-14	-10	-9	62*
COc1ccccc1-c1cn(S(=O)(=O)c2ccc(C)cc2)nc1N	-7	-19	91*	-9
CN(C)S(=O)(=O)c1cccc(C(=O)N2CCN(Cc3ccccc3)CC2)c1	-11	-5	5	2
CCC(=O)Nc1sc2c(c1C#N)CC(C)(C)NC2(C)C	-27	23	5	x
COc1ccccc1-c1nnc(SCC(=O)NC2CCS(=O)(=O)C2)n1N (stereo unspecified)	x	x	x	-23
O=C1c2cccc(OCC(=O)N3CCCc4ccccc43)c2CCN1Cc1ccc(Br)cc1	x	x	x	81*
CN1CCCCc2c1[nH]c1ccccc1c2=O	19	-47	86*	14
CCCCNC(=O)OC1CCS(=O)(=O)C1 (stereo unspecified)	8	-28	8	-26
CC(=O)c1c(C)[nH]c(C(=O)N2CCc3ccccc32)c1C	-8	-17	9	x
C=CCSc1nc2ccccc2n1C(=O)/C=C/c1cc(OC)c(OC)c(OC)c1	23	10	92*	66*
COc1ccccc1C(=O)NC(CCSC)C(=O)NCC(c1ccco1)N(C)C (stereo unspecified)	25	-20	-10	x
CC(Nc1cccc(F)c1)C(=O)Nc1ccc(S(N)(=O)=O)cc1 (stereo unspecified)	x	x	x	-26
C=CCN(CC=C)C(=O)Nc1cc(Cl)ccc1OC	-7	8	0	53*
N#CC1=C(N)C(C#N)(C#N)[C@H](c2ccncc2)[C@H]2CN(C(=O)OCc3ccccc3)CC=C12	x	x	x	96*
COc1ccccc1N1C(=O)CCC1(C#N)c1ccc(Br)cc1 (stereo unspecified)	13	0	13	0
O=C(COc1ccc(Br)cc1)Nc1ccncc1	-20	1	3	-39
COc1ccc(N2CCN(C(=O)C(C)(C)Oc3ccc(Cl)cc3)CC2)cc1	-29	78*	-22	x
Cc1noc(C)c1C(=O)NCCC1=CCCCC1	-8	-32	-3	64*
CCc1cccc2c(C=C(C#N)C#N)cn(CC(=O)N3CCCCCC3)c12	4	6	-11	3
Clc1ccc(N2CCN(c3nc4nonc4nc3N3CCSCC3)CC2)nc1	x	x	x	27
O=C(CSc1nc2ccccc2[nH]1)N1CCN(S(=O)(=O)c2ccc(Cl)cc2)CC1	-26	15	-8	68*
COC(=O)c1ccccc1NC(=O)CC(NCc1ccccc1)C(=O)O (stereo unspecified)	-10	x	-21	-21
COCCN(C(=O)CCC(=O)Nc1ccccn1)C(C(=O)NC1CCCC1)c1ccc(OC)cc1 (stereo unspecified)	29	-3	3	100*
COc1ccc(N(C(C)=O)c2nc(C)cc(C)c2C#N)c(OC)c1	x	x	x	-21
COC(=O)COc1ccc(=O)n(-c2ccccc2)n1	u	99*	x	-4
SMILES	F-actin modifier	TNFa cytotox	VCAM1 TNFa inh	E-sel TNF inh
COC(=O)c1c(NC(=O)C2COc3ccccc3O2)sc2c1CCN(Cc1ccccc1)C2 (stereo unspecified)	x	x	x	63*
COc1cc(NC(=O)c2cc3c(Cl)nc4ccccc4c3s2)cc(OC)c1OC	x	x	x	-10
O=C(Nc1cccnc1)c1ccccc1O	9	-14	10	-3
CC(C)N(Cc1nc(-c2ccccc2)no1)C(=O)c1ccc2c(c1)OCO2	-36	8	16	3
COCCNC(=O)C(c1ccc(F)cc1)N(CC1CCCO1)C(=O)CCC(=O)Nc1ccccn1 (stereo unspecified)	-1	-29	-14	69*
CCOc1ccc(CNC(=O)C(CC)n2nc(C)n3c(cc4occc43)c2=O)cc1OC (stereo unspecified)	x	3	15	x
CCC1Sc2ccccc2N(CC(=O)NCc2ccc3c(c2)OCO3)C1=O (stereo unspecified)	x	x	x	95*
Cc1cccc(-n2nnnc2SCc2csc(-c3ccccc3)n2)c1	-6	88*	12	-4
Cc1cc([N+](=O)[O-])nn1CC(=O)Nc1sc2c(c1C(N)=O)CCCC2	x	x	x	80*
Cc1c(Cl)c(C(=O)NNC(=S)NCc2ccco2)nn1C	7	2	-20	0
CCN(C(=O)CN1CC(C)OC(C)C1)c1c(N)n(Cc2ccccc2)c(=O)[nH]c1=O (stereo unspecified)	x	x	x	-7
